AddAB inh: less growth of phage-infected E. coli with AddAB; E. coli expressing H. pylori AddAB, absorbance growth; inhibition, % at 11.9 µM; 330,000 compounds, 0.29% hits; in the data active = inhibition above about 12%;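 also: 0% = vehicle wells of infected cells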
phage Ecoli inh: E. coli growth loss with phage present; growth absorbance; inhibition, % at 11.9 µM; 360,000 compounds, 0.26% hits; AID 651602; in the data active = inhibition above about 11%
E coli growth-1: bacterial growth inhibition, counter-screen for AddAB inhibitors; E. coli V3065 growth, OD600 absorbance, 18 h; inhibition, % at 11.9 µM; 330,000 compounds, 0.27% hits;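 active = inhibition above the campaign's mean inhibition across all tested compounds plus 3 SD, cut at about 9.9% in these data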;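 also: uninfected addAB+ strain grown without phage in ampicillin broth; 0% = DMSO wells and 100% = ciprofloxacin 0.95 µg/ml wells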
Tat transport: inhibitors of E. coli Tat protein transport | E. coli MC4100 TorA-mCherry Tat export, fluorescence | inhibition, % at 10 µM | 340,000 compounds, 0.036% hits | AID 488895;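 active = mean replicate inhibition at least 50% and at least half of replicates individually reaching 50%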;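 also: exported cargo escapes ClpAP degradation while cytoplasmic cargo is degraded and loses fluorescence; 0% = median of neutral control wells and 100% = median of NaSCN control wells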
E coli growth-2: inhibitors of Escherichia coli growth | OD600, 23 h; stronger effect = lower value | OD600 absorbance (concentration not given with the values) | 330,000 compounds, 0.21% hits;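 active = OD600 absorbance below the run mean of sample wells minus 3.6 SD, in any replicate, cut at about 0.56 in these data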
AddAB confirm: confirmation screen: growth loss of phage-infected E. coli expressing H. pylori AddAB | E. coli V3065 expressing H. pylori AddAB, T4 phage, OD; T4 phage with gene 2 nonsense mutations | 880 compounds, 64% hits | shares compounds with AddAB inh | inhibition, % at 11.9 µM;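 active = mean inhibition above a set limit taken from the earlier primary screen, cut at about 13% in these data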;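 also: higher means less bacterial growth since AddAB block lets phage replicate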
RecBCD counter: AddAB counter-screen: growth loss of RecBCD+ E. coli infected with mutant T4 phage. inhibition, % at 11.9 µM. 880 compounds, 73% hits. E. coli V66 + mutant T4 phage, OD growth. shares compounds with AddAB inh. AID 488955;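 active = mean inhibition above the mean of solvent-only control wells plus 3 SD, cut at about 4% in these data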;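 also: optical density read after an 18 h incubation at 37 °C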
Bact viability: reduces bacterial viability, AddAB inhibitor counter-screen. shares compounds with AddAB inh. absorbance (AddAB counterscreen). inhibition, % at 11.9 µM. 880 compounds, 35% hits; in the data active = inhibition above about 25%
RecBCD conf: growth loss of phage-infected V66 E. coli, RecBCD confirmation screen | shares compounds with phage Ecoli inh | E. coli V66 + T4 2- phage, growth OD | inhibition, % at 11.9 µM | 890 compounds, 45% hits | AID 651982;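 active = mean inhibition over triplicates exceeding the hit threshold derived in the original primary screen, cut at about 11% in these data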
Ecoli viability: counter-screen for RecBCD inhibitors: inhibitors of bacterial viability. E. coli viability, absorbance (OD) growth. shares compounds with phage Ecoli inh. inhibition, % at 11.9 µM. 890 compounds, 29% hits; in the data active = inhibition above about 20%;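 also: E. coli strain V66 grown with compound alone and no phage infection; 0% = bacteria with DMSO vehicle only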
AddAB counter: growth loss of phage-infected AddAB E. coli, RecBCD counter-screen; inhibition, % at 11.9 µM; E. coli expressing H. pylori AddAB + T4 phage, OD growth; gene 2 mutant T4, recBCD-deleted host; shares compounds with phage Ecoli inh; AID 651984; 890 compounds, 45% hits;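 active = mean inhibition above the solvent-only control wells' mean plus 3 SD, cut at about 22% in these data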;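 also: higher means less bacterial growth from phage killing when AddAB is blocked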
Starred values were filed as active, the others as inactive; · = not tested or not shown. An excerpt weighted towards active compounds, which were near 0.51% of everything screened.

SMILES	AddAB inh	phage Ecoli inh	E coli growth-1	Tat transport	E coli growth-2	AddAB confirm	RecBCD counter	Bact viability	RecBCD conf	Ecoli viability	AddAB counter
Cc1nc2c(=O)n(C)c(=O)nc-2n(C)n1	41*	42*	42*	-16	0.049*	48*	39*	42*	43*	48*	61*
COC(=O)C1=COC(C)C2CN3CCC4(C(=O)Nc5ccccc54)C3CC12 (stereo not given)	1	11*	-2	3	0.74	·	·	·	-2	0	2
Cc1cc(O)c2c(c1)C(=O)C13C(=C2O)C(=O)[C@H]2[C@@H](O)[C@@H]1[C@H]1[C@H](O)[C@@H]3C(=O)C3=C(O)c4c(O)cc(C)cc4C(=O)C312 (stereo not given in full)	60*	·	76*	130*	0.067*	36*	32*	43*	·	·	·
COC(=O)C1=C(c2cccc(C#N)c2)CC2CCC1N2C(=O)NCc1ccc(F)cc1 (stereo not given)	·	·	·	·	0.72	·	·	·	·	·	·
COC(=O)C1=C(c2ccc(F)cc2F)CC2CCC1N2C(=O)N1CCCCC1 (stereo not given)	·	·	·	·	0.64	·	·	·	·	·	·
COC12C(COC(N)=O)C3=C(C(=O)C(C)=C(N)C3=O)N1CC1C2N1C (stereo not given)	94*	82*	99*	80*	0.053*	98*	89*	99*	94*	94*	96*
COC(=O)C1=C(c2cc3ccccc3o2)CC2CCC1N2C(=O)N1CCCC1 (stereo not given)	·	·	·	·	0.68	·	·	·	·	·	·
COC(=O)c1c2[n+](cc3cc(OC)c(OC)cc13)CCc1cc(OC)c(OC)cc1-2	0	16*	0	-2	0.67	·	·	·	-5	-5	-2
CCCN(CCC)C1Cc2cc(OC)c(OC)cc2C1	98*	5	99*	-9	0.68	-5	1	-2	·	·	·
N/C(=N\[N+](=O)[O-])N/N=C/c1ccc(O)cc1	1	2	1	0	·	·	·	·	·	·	·
O=C(O)C1CC1C(NP(=O)(c1ccccc1)c1ccccc1)c1ccccc1 (stereo not given)	·	·	·	·	0.69	·	·	·	·	·	·
COC(=O)C1=C(c2cc3ccccc3o2)CC2CCC1N2C(=O)NC1CCCCC1 (stereo not given)	·	·	·	·	0.69	·	·	·	·	·	·
Fc1ccc(CNC2CN3CCC2CC3)cc1 (stereo not given)	-1	13*	-1	-12	0.69	·	·	·	-5	-4	1
CC(N)C(=O)NC1C2C(=C(O)CC(O)C2O)C(=O)OC1(C)C(Cl)Cl (stereo not given)	·	99*	·	82*	·	·	·	·	104*	106*	97*
c1ccc2c[n+](CCCCCCCCCC[n+]3ccc4ccccc4c3)ccc2c1	·	8	·	·	·	·	·	·	·	·	·
CN(C)C1C(=O)C(C(N)=O)=C(O)C2(O)C(=O)C3=C(O)c4c(O)cccc4C(C)(O)C3C(O)C12 (stereo not given)	-2	99*	-3	138*	0.064*	·	·	·	102*	104*	102*
CC(=O)OC1CC[C@@]2(C)C(=CCC3C2CC[C@]2(C)C(=O)CCC32)C1 (stereo not given in full)	·	·	·	·	0.67	·	·	·	·	·	·
CCN(CC)S(=O)(=O)c1ccc(N=Cc2c(O)n(-c3ccccc3)c(=O)[nH]c2=O)cc1	0	2	1	-9	0.72	·	·	·	·	·	·
CCc1nnc(NS(=O)(=O)c2ccc(N=Cc3c(O)n(-c4ccc(Cl)cc4)c(=O)[nH]c3=O)cc2)s1	9	12*	8	-8	0.61	·	·	·	4	2	20
Cc1ccccc1[N+](=O)[O-]	0	2	-4	6	0.68	·	·	·	·	·	·
CN1/C(=C\C=C\C2=[N+](C)c3ccc4ccccc4c3C2(C)C)C(C)(C)c2ccccc21	30*	·	51*	·	·	77*	66*	78*	·	·	·
CCCCCCC[n+]1ccc(-c2cc[n+](CCCCCCC)cc2)cc1	31*	19*	25*	-3	0.54	6	19*	10	9	13	5
